# Test results from PubChem BioAssay (EPA / NIEHS).
# Inconclusive results are not listed. More than one record can exist for a structure, and the calls need not agree. The source made the active and inactive calls. The calls were made as follows, unless noted: active = hit-call score of the fitted dose curve at least 0.9, where 1 is the maximum; inactive = score below 0.9.
# How the values were obtained:
# [1] = ATG_NFI_CIS: Attagene CIS-FACTORIAL HepG2 Assay for human Nuclear Factor I (NFI) (AID 2282989); conditions: HepG2 cis-regulatory reporter, NFI response element transcription; actives raise or lower the signal
# Outline: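 Reporter transcripts were measured by RT-PCR with fluorescent primer extension and capillary electrophoresis 24 h post-treatment. HepG2 cells carried transiently transfected cis-regulated reporter constructs reporting endogenous factor activity; gain or loss fitted against DMSO baseline.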
# [2] = ATG_NRF2_ARE_CIS: Attagene CIS-FACTORIAL HepG2 Assay for human Nuclear Factor Erythroid 2 Related Factor 2 (NFR2) response to Antioxidant Response Elements (ARE) (AID 2282992); conditions: HepG2 Attagene ARE/NRF2 reporter, transcription factor activity; actives raise or lower the signal;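 as to AC50: reporter mRNA level measured by RT-PCR and capillary electrophoresis fluorescence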
# Outline: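 Transient MRTU transfection of HepG2; 24 h compound exposure; TriZol RNA, RT with oligo(dT), PCR, 6-FAM primer extension, HpaI cut, CE. Bidirectional fit vs DMSO.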
# [3] = ATG_Oct_MLP_CIS: Attagene CIS-FACTORIAL HepG2 Assay for human Octamer-Binding Transcription Factor (Oct) (AID 2282993); conditions: HepG2 Attagene cis-factorial Oct reporter, mRNA; actives raise or lower the signal
# Outline: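 Readout is reporter transcript level from RT-PCR with fluorescent primer extension and capillary electrophoresis, fitted in both directions against DMSO. Transfected HepG2 reporter units report endogenous factor activity after 24 h dosing.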
# [4] = target: Cellular tumor antigen p53 (Homo sapiens) (UniProt P04637); assay: ATG_p53_CIS: Attagene CIS-FACTORIAL HepG2 Assay for human p53 Transcription Factor (AID 2282994); conditions: HepG2 p53 cis-element reporter, Attagene mRNA; actives raise or lower the signal
# Cellular tumor antigen p53 (Homo sapiens), sequence (P04637 whole entry, looked up): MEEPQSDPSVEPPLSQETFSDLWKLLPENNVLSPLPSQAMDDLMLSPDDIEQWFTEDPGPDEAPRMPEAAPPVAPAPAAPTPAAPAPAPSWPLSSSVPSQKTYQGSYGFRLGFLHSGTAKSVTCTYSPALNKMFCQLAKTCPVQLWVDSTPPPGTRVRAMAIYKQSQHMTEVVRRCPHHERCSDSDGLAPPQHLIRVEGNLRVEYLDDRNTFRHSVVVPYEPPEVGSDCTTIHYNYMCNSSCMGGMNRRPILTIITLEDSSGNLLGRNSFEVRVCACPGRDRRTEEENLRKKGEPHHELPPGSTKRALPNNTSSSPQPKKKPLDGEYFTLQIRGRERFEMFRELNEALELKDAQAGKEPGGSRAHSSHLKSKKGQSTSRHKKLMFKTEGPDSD
# Outline: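 HepG2, transient MRTU transfection (cis promoter elements, endogenous TFs); 24 h dosing; RNA isolation, RT-PCR, 6-FAM primer extension, HpaI digest, CE fluorescence; bidirectional fit vs DMSO.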
# [5] = BSK_3C_TissueFactor: BioMAP Diversity Plus: 3C Assay for Tissue Factor Biomarker Activity (AID 2282997); conditions: BioMAP 3C HUVEC, tissue factor biomarker readout; actives raise or lower the signal
# Outline: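 Dosing of human umbilical vein endothelial cells preceded a 24 h incubation. Tissue Factor was then read by ELISA, with increases and decreases both scored relative to DMSO controls.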
# [6] = BSK_3C_uPAR: BioMAP Diversity Plus: 3C Assay for Urokinase-type plasminogen activator receptor (uPAR) Biomarker Activity (AID 2282998); conditions: BioMAP 3C HUVEC, uPAR biomarker ELISA; actives raise or lower the signal
# Outline: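 Cell-surface uPAR on HUVEC (3C system) read by ELISA at 24 h post-treatment, with DMSO as baseline and fitting in both directions. Parallel cultures stained with SRB to flag overt cytotoxicity.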
# [7] = BSK_3C_VCAM1: BioMAP Diversity Plus: 3C Assay for Vascular cell adhesion molecule 1 (VCAM1) Biomarker Activity (AID 2282999); conditions: BioMAP 3C HUVEC, VCAM1 ELISA, cytokine-stimulated; actives raise or lower the signal
# Outline: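 Human umbilical vein endothelial cells were dosed with compound for 24 h, after which cell-surface VCAM-1 was quantified by ELISA. Bidirectional curve fitting used DMSO as negative control and activity baseline.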
# [8] = BSK_4H_Eotaxin3: BioMAP Diversity Plus: 4H Assay for Eotaxin 3 Biomarker Activity (AID 2283000); conditions: primary human endothelial cells (HUVEC); actives raise or lower the signal;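 as to outcome: CCL26 protein level quantified by ELISA in parallel with SRB cytotoxicity check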
# Outline: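 Human umbilical vein endothelial cells (BSK_4H system) dosed with test chemical; Eotaxin-3 (CCL26) measured by ELISA 24 h after dosing. Bidirectional curve fitting relative to DMSO negative control as baseline.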
# [9] = target: human Peroxisome Proliferator-activated Receptor alpha (PPARa), PPARA (gene 5465) (UniProt Q07869); assay: ATG_PPARa_TRANS: Attagene TRANS-FACTORIAL HepG2 Assay for human Peroxisome Proliferator-activated Receptor alpha (PPARa) (AID 2283001; active = hit-call score of the fitted dose curve at least 0.9, where 1 is the maximum;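 as to AC50: potency for gain of reporter signal over DMSO so agonist or activator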)
# human Peroxisome Proliferator-activated Receptor alpha (PPARa), PPARA (gene 5465), sequence (Q07869 whole entry, looked up, the tested form may be a part): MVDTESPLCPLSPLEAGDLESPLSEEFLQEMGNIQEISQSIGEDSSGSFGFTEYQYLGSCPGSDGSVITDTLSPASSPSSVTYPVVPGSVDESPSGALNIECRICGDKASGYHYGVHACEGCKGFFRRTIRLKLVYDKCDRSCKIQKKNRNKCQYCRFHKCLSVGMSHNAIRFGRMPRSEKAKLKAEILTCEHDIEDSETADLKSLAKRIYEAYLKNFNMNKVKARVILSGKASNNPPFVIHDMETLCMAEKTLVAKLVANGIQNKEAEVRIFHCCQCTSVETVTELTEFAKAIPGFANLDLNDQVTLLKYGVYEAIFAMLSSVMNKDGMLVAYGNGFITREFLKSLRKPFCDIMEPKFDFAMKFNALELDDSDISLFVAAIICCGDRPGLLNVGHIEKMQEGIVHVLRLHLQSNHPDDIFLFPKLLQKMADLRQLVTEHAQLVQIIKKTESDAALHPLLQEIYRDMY
# Outline: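 HepG2 cells transiently transfected with multiplexed GAL4-UAS reporter units and chimeric NR-Gal4 constructs were dosed for 24 h. Reporter mRNA was measured by RT-PCR with fluorescent labelling and capillary electrophoresis; gain of signal fitted against DMSO.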
# [10] = read-out: Intercellular Adhesion Molecule 1 (ICAM1), ICAM1 (gene 3383); assay: BSK_3C_ICAM1: BioMAP Diversity Plus: 3C Assay for Intercellular Adhesion Molecule 1 (ICAM1) Biomarker Activity (AID 2283003); conditions: primary human endothelial cells (HUVEC); actives raise or lower the signal
# Outline: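 Human vascular endothelial primary cells, 3C conditions, 24 h treatment. ICAM-1 by ELISA.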
# [11] = BSK_3C_Proliferation: Cell Proliferation Assessment in the BioMAP Diversity Plus: 3C Assay (AID 2283006); conditions: primary human endothelial cells (HUVEC);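 as to AC50: potency may reflect either rise or fall in cell number versus DMSO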
# Outline: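 Proliferation of human vascular endothelial primary cells after 48 h dosing, quantified as SRB-stained protein at 560 nm relative to DMSO.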
# [12] = target: Peroxisome proliferator-activated receptor gamma (Homo sapiens) (UniProt P37231); assay: ATG_PPARg_TRANS: Attagene TRANS-FACTORIAL HepG2 Assay for human Peroxisome Proliferator-activated Receptor-gamma (PPARg) (AID 2283007; active = hit-call score of the fitted dose curve at least 0.9, where 1 is the maximum)
# Peroxisome proliferator-activated receptor gamma (Homo sapiens), sequence (P37231 whole entry, looked up, the tested form may be a part): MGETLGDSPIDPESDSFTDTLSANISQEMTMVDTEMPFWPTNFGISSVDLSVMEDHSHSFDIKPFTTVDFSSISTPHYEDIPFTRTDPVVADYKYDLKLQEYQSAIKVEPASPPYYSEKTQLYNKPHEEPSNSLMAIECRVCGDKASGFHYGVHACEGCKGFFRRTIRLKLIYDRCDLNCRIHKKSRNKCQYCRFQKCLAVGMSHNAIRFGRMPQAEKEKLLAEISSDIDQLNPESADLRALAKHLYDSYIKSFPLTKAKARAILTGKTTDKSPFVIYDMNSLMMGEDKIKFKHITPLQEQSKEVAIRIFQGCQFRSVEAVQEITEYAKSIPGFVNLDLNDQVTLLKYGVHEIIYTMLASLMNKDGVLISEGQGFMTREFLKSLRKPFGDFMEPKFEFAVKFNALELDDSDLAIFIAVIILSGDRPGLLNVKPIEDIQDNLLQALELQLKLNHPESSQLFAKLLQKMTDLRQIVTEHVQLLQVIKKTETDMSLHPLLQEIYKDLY
# Outline: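 HepG2 cells transiently transfected with multiplexed GAL4-UAS reporter units and exogenous chimeric NR-Gal4 proteins; reporter mRNA quantified after 24 h compound exposure by RT-PCR, fluorescent labelling, HpaI digestion and capillary electrophoresis; gain-of-signal fitted versus DMSO baseline.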
# [13] = ATG_NF_kB_CIS: Attagene CIS-FACTORIAL HepG2 Assay for human Nuclear Factor Kappa B (NF-kB) (AID 2282991); conditions: HepG2 Attagene cis-factorial NF-kB reporter mRNA; actives raise or lower the signal
# Outline: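 HepG2 cells transiently transfected with multiplexed cis-element reporter units measuring endogenous transcription factor activity; reporter mRNA read 24 h after dosing by RT-PCR, fluorescent labelling, HpaI digestion and capillary electrophoresis. Bidirectional fit against DMSO baseline.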
# [14] = target: human Peroxisome Proliferator-activated Receptor delta (PPARd), PPARD (gene 5467) (UniProt Q03181); assay: ATG_PPARd_TRANS: Attagene TRANS-FACTORIAL HepG2 Assay for human Peroxisome Proliferator-activated Receptor delta (PPARd) (AID 2283002; active = hit-call score of the fitted dose curve at least 0.9, where 1 is the maximum)
# human Peroxisome Proliferator-activated Receptor delta (PPARd), PPARD (gene 5467), sequence (Q03181 whole entry, looked up, the tested form may be a part): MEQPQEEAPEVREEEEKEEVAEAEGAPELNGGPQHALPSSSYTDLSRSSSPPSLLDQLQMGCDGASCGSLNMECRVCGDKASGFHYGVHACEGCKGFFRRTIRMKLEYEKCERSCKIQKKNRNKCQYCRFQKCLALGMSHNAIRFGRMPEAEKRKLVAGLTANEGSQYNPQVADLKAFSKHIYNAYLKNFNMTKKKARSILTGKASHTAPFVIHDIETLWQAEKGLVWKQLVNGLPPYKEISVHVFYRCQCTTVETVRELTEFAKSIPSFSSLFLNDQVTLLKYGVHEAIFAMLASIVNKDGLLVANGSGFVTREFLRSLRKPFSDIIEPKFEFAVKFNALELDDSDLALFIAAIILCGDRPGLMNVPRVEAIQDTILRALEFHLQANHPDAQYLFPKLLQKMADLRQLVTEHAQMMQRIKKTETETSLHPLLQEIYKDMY
# Outline: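 HepG2 cells transiently transfected with multiplexed GAL4-UAS reporter units and exogenous chimeric NR-Gal4 proteins; 24 h compound exposure. Reporter mRNA measured by RT-PCR, 6-FAM labelling, HpaI digestion and capillary electrophoresis; gain of signal versus DMSO.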
# [15] = target: human RAR-related Orphan Receptor beta (RORb), RORB (gene 6096) (UniProt Q92753); assay: ATG_RORb_TRANS: Attagene TRANS-FACTORIAL HepG2 Assay for human RAR-related Orphan Receptor beta (RORb) (AID 2283010; active = hit-call score of the fitted dose curve at least 0.9, where 1 is the maximum)
# human RAR-related Orphan Receptor beta (RORb), RORB (gene 6096), sequence (Q92753 whole entry, looked up, the tested form may be a part): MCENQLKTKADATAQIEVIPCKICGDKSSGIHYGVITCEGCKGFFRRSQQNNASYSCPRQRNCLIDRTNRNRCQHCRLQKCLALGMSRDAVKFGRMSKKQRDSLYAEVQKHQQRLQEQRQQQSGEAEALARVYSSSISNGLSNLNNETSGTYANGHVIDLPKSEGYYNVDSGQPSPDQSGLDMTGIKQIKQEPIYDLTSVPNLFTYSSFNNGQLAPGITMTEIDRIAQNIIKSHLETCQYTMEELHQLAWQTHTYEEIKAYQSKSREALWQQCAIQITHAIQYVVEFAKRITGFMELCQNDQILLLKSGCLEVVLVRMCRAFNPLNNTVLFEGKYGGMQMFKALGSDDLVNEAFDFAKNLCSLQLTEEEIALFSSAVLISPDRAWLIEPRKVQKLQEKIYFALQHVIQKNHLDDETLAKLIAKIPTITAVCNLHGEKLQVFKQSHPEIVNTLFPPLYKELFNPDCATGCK
# Outline: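 In this TRANS-format test, human HepG2 cells express chimeric NR-Gal4 fusion proteins driving GAL4-UAS reporters. After 24 h dosing, reporter transcripts are measured by fluorescent RT-PCR/capillary electrophoresis, with DMSO as negative control.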
# [16] = target: Nuclear receptor subfamily 1 group I member 2 (Homo sapiens) (UniProt O75469); assay: ATG_PXR_TRANS: Attagene TRANS-FACTORIAL HepG2 Assay for human Pregnane X Receptor (PXR) (AID 2283008; active = hit-call score of the fitted dose curve at least 0.9, where 1 is the maximum)
# Nuclear receptor subfamily 1 group I member 2 (Homo sapiens), sequence (O75469 whole entry, looked up, the tested form may be a part): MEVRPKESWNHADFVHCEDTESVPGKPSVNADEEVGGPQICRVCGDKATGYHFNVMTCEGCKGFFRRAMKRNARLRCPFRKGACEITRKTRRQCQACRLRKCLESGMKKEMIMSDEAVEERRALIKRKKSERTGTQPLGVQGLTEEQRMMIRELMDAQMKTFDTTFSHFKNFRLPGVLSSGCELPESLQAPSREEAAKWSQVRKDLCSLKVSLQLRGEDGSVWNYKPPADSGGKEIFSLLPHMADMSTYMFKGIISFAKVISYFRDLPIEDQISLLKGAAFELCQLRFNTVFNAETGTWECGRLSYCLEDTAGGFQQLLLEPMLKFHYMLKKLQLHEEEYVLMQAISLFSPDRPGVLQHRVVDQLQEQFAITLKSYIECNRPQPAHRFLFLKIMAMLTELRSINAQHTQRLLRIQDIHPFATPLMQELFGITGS
# Outline: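 Read-out is fluorescence of labelled reporter cDNA fragments separated by capillary electrophoresis after RT-PCR and HpaI digestion. Source: HepG2 cells carrying PXR-GAL4/UAS reporter constructs, treated 24 h; activity fitted upward relative to DMSO.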
# [17] = target: human Retinoic Acid Receptor gamma (RARg), RARG (gene 5916) (UniProt P13631); assay: ATG_RARg_TRANS: Attagene TRANS-FACTORIAL HepG2 Assay for human Retinoic Acid Receptor gamma (RARg) (AID 2283009; active = hit-call score of the fitted dose curve at least 0.9, where 1 is the maximum)
# human Retinoic Acid Receptor gamma (RARg), RARG (gene 5916), sequence (P13631 whole entry, looked up, the tested form may be a part): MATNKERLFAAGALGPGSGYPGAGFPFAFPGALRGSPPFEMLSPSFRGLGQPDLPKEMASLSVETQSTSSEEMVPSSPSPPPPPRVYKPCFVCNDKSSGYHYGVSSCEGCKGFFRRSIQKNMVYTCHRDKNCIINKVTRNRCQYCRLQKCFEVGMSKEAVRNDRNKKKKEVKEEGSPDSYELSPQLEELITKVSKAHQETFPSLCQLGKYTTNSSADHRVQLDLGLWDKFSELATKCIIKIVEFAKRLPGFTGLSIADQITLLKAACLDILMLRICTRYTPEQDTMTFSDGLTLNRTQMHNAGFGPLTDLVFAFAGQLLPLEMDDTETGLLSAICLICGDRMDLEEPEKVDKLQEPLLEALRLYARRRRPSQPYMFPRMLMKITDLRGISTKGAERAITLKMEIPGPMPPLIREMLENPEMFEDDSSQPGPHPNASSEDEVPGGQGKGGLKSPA
# Outline: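 HepG2, RARg-GAL4 TRANS system, 24 h exposure; reporter mRNA by RT-PCR + CE fluorescence; increase over DMSO.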
# [18] = target: Myc proto-oncogene protein (Homo sapiens) (UniProt P01106); assay: ATG_Myc_CIS: Attagene CIS-FACTORIAL HepG2 Assay for human Myelocytomatosis (Myc) Proto-Oncogene Transcription Factor (AID 2282990); conditions: HepG2, Attagene cis-reporter transcription factor activity; actives raise or lower the signal
# Myc proto-oncogene protein (Homo sapiens), sequence (P01106 whole entry, looked up): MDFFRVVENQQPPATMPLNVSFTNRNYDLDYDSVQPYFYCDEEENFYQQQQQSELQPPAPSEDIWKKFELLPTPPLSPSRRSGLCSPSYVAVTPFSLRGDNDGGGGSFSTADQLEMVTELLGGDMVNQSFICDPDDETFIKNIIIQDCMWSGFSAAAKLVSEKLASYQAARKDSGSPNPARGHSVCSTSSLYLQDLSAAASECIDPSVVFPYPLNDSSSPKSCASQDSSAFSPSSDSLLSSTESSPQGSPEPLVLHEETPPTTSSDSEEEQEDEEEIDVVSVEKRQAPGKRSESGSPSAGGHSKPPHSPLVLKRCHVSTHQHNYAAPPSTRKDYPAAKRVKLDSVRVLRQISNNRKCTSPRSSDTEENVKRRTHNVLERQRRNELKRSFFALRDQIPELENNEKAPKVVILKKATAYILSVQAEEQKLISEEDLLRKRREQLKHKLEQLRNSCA
# Outline: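 HepG2 cells transiently transfected with multiple cis-promoter-driven reporter transcription units, so endogenous TF activity is read. After 24 h compound exposure, reporter mRNA was quantified by RT-PCR, 6-FAM labelling, HpaI digestion and capillary electrophoresis; bidirectional fit versus DMSO.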
compound,measurement,setting,value
CCCCCCCCCC=O,outcome,[1],inactive
same,outcome,[2],inactive
same,outcome,[3],inactive
same,outcome,[4],inactive
same,outcome,[5],inactive
same,outcome,[6],inactive
same,outcome,[7],inactive
same,outcome,[8],inactive
same,AC50,[9],29.6 µM (active)
same,outcome,[10],inactive
same,outcome,[11],inactive
same,AC50,[12],45.4 µM (active)
Sc1nc(S)nc(S)n1,outcome,[1],inactive
same,outcome,[13],inactive
same,outcome,[2],inactive
same,outcome,[3],inactive
same,outcome,[4],inactive
same,outcome,[9],inactive
same,outcome,[14],inactive
same,outcome,[15],inactive
C=CC(C)(O)CCC=C(C)CCC=C(C)C (configuration not stated),AC50,[1],143 µM (active)
same,AC50,[13],180 µM (active)
same,AC50,[2],100 µM (active)
same,AC50,[3],82.7 µM (active)
same,outcome,[4],inactive
same,outcome,[9],inactive
same,outcome,[14],inactive
same,AC50,[12],32.6 µM (active)
same,AC50,[16],3.93 µM (active)
Clc1ccc2c(c1)C(N1CCNCC1)=Nc1ccccc1O2,outcome,[1],inactive
same,outcome,[13],inactive
same,outcome,[2],inactive
same,AC50,[3],47 µM (active)
same,AC50,[9],53.9 µM (active)
same,AC50,[14],52.9 µM (active)
same,outcome,[12],inactive
same,AC50,[16],44.1 µM (active)
CC(C)c1ccc(C(C)C)cc1,outcome,[1],inactive
same,AC50,[2],162 µM (active)
same,outcome,[3],inactive
same,AC50,[4],158 µM (active)
same,AC50,[5],29.4 µM (active)
same,AC50,[6],31.6 µM (active)
same,AC50,[7],35.3 µM (active)
same,AC50,[8],36 µM (active)
same,outcome,[9],inactive
same,AC50,[10],35.8 µM (active)
same,AC50,[11],33.8 µM (active)
same,outcome,[15],inactive
CSc1nc(NC2CC2)nc(NC(C)(C)C)n1,outcome,[1],inactive
same,outcome,[13],inactive
same,AC50,[2],12.1 µM (active)
same,outcome,[3],inactive
same,outcome,[4],inactive
same,outcome,[14],inactive
same,AC50,[12],31.9 µM (active)
same,AC50,[16],1.05 µM (active)
O=C(O)c1cccc([N+](=O)[O-])c1,outcome,[1],inactive
same,outcome,[13],inactive
same,outcome,[2],inactive
same,outcome,[3],inactive
same,outcome,[4],inactive
same,outcome,[9],inactive
same,outcome,[14],inactive
same,outcome,[12],inactive
same,outcome,[16],inactive
same,outcome,[15],inactive
CO[Si](C)(OC)c1ccccc1,outcome,[1],inactive
same,AC50,[2],16.2 µM (active)
same,outcome,[3],inactive
same,outcome,[4],inactive
same,outcome,[14],inactive
same,outcome,[12],inactive
same,AC50,[16],2.73 µM (active)
same,outcome,[15],inactive
O=c1oc(=O)c2cc3c(=O)oc(=O)c3cc12,outcome,[1],inactive
same,outcome,[13],inactive
same,outcome,[2],inactive
same,outcome,[3],inactive
same,outcome,[14],inactive
same,outcome,[12],inactive
same,outcome,[16],inactive
same,outcome,[17],inactive
Cc1ccc2sc3cccc(C)c3c2c1,outcome,[18],inactive
same,outcome,[13],inactive
same,outcome,[2],inactive
same,outcome,[3],inactive
same,outcome,[4],inactive
same,outcome,[9],inactive
same,outcome,[14],inactive
C=CCOC(=O)CCC1CCCCC1,outcome,[1],inactive
same,outcome,[2],inactive
same,outcome,[3],inactive
same,outcome,[4],inactive
same,outcome,[5],inactive
same,outcome,[6],inactive
same,outcome,[7],inactive
same,outcome,[8],inactive
same,outcome,[9],inactive
same,outcome,[10],inactive
same,AC50,[11],31.6 µM (active)
same,outcome,[11],inactive
same,outcome,[12],inactive
same,outcome,[16],inactive
Cc1ccc(C=O)s1,outcome,[1],inactive
same,outcome,[13],inactive
same,outcome,[2],inactive
same,outcome,[3],inactive
same,outcome,[4],inactive
same,outcome,[14],inactive
same,AC50,[12],32.8 µM (active)
same,outcome,[16],inactive
same,outcome,[15],inactive
CC(=O)O[C@]1(C(C)=O)CC[C@H]2[C@@H]3C[C@H](C)C4=CC(=O)CC[C@]4(C)[C@H]3CC[C@@]21C,outcome,[18],inactive
same,AC50,[13],20 µM (active)
same,AC50,[2],65.1 µM (active)
same,outcome,[3],inactive
same,AC50,[4],34.9 µM (active)
same,outcome,[5],inactive
same,outcome,[6],inactive
same,outcome,[7],inactive
same,outcome,[8],inactive
same,outcome,[10],inactive
same,outcome,[11],inactive
same,AC50,[12],21.9 µM (active)
COc1nc(C)nc(N)n1,outcome,[13],inactive
same,outcome,[2],inactive
same,outcome,[3],inactive
same,outcome,[9],inactive
same,outcome,[12],inactive
same,outcome,[16],inactive
same,outcome,[15],inactive
